# Source: PubChem BioAssay
# G9a block: inhibitors of human histone lysine methyltransferase G9a. Q96KQ7. G9a H3K9 monomethylation, AlphaScreen, 2 h. Potency, µM (top dose mostly 102 µM), for the others: at the highest dose activity, negative = inhibition, usual class: inhibitors. hit rate 8.8% among 350,000. AID 504332; further: on the % scale 0 is the no-effect control and ±100 the full control effect; nearly all actives have a fitted effect of over 75% in size
# Target sequence (Q96KQ7 913-1193 limits assumed): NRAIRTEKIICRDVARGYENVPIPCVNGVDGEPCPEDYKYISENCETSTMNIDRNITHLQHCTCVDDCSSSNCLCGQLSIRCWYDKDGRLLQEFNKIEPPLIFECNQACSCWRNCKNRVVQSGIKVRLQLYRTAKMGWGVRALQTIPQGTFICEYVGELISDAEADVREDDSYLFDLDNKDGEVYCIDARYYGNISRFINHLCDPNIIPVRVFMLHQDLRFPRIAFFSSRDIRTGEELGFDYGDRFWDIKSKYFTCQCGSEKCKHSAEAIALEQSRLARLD
#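 Step 1: enzyme (final 20 nM) with compound, 15 min RT. Step 2: substrate peptide 500 nM and SAM 20 uM, 2 h RT. Step 3: anti-H3K9me1 antibody and AlphaScreen beads, 10 min, then plate read.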
# VDR inhibitor: blocks the human vitamin D receptor | P11473 | VDR-SRC2-3 peptide fluorescence polarization, 2 h | Potency, µM, without a hit: max response, negative = inhibition, usual class: inhibitors | hit rate 0.93% among 400,000 | AID 504847; further: on the % scale 0 is the no-effect control and ±100 the full control effect
#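 VDR–SRC2-3 interaction, FP format. Cmpds 23 nl via pintool, brief spin, 2 h ambient incubation.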
# JMJD2A Tudor inh: inhibitors of human JMJD2A Tudor domain; Potency, µM (doses to about 114 µM), without a hit: top-dose activity change, negative = inhibition, actives largely listed as inhibitors; AlphaScreen JMJD2A-Tudor / H3K4me3 peptide binding; hit rate 4.4% among 390,000; O75164; further: on the % scale 0 is the no-effect control and ±100 the full control effect; nearly all actives have a fitted effect of over 50% in size
# BAZ2B block: blocks human BAZ2B | AID 504333 | AlphaScreen BAZ2B-H3K14Ac peptide displacement | Potency, µM (top dose mostly 114 µM), for inactives: top-dose activity change, negative = inhibition, hits mostly inhibitors | hit rate 4.4% among 360,000; further: on the % scale 0 is the no-effect control and ±100 the full control effect; nearly all actives have a fitted effect of over 60% in size
#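 Protein-peptide AlphaScreen: BAZ2B 50 nM, b-H3K14Ac 50 nM, 1x PBS pH 7.4 + 0.01% Tween-20. Preincubation 30 min RT; cpd 30 min RT (top 110 uM); beads 20 min RT, light-protected.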
# PLK1 PBD inh: blocks phosphopeptide binding to human PLK1 polo-box domain; Plk1 PBD binding of FITC phosphopeptide, fluorescence polarization; hit rate 2.8% among 360,000; P53350; AID 720504; Potency, µM, for inactives: max response, negative = inhibition, most hits filed as inhibitors; further: series mostly up to about 57 µM; on the % scale 0 is the no-effect control and ±100 the full control effect; nearly all actives have a fitted effect of over 65% in size
# HP1b binding inh: blocks HP1-beta chromodomain binding to methylated histone tails | P83916 | AlphaScreen HP1-beta / biotin-H3K9me3 peptide binding | Potency, µM (highest dose often 114 µM), for inactives: top-dose activity change, negative = inhibition, hits mostly inhibitors | hit rate 0.56% among 390,000 | AID 540317; further: nearly all actives have a fitted effect of over 70% in size
# Target sequence (P83916 whole entry, looked up): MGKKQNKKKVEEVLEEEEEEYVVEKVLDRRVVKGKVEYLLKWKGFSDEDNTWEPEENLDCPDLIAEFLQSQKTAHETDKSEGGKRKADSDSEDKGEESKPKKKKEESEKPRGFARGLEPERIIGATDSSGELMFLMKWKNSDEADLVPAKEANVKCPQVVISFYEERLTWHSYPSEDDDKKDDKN
#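 AlphaScreen: HP1-beta (50 nM) preformed 30 min with biotin-H3(1-18)K9me3 peptide (50 nM) in PBS pH 7.4, 0.01% Tween-20. Compound added for 30 min at RT, then streptavidin donor/nickel chelate acceptor beads (10 ug/mL) for 30 min.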
# * hit, by the source's call; u = inconclusive; x = no result shown; [ ] = another dose, or the depositor's remark. Sampled rows, rich in hits. Any-hit rate of the full collection: about 11%. The call rests on the fitted dose curve; in most records, active means well fitted curve in the direction sought with a large enough effect; inconclusive means small, poorly fitted or top-dose-only effect, or another doubt; inactive means no such curve, though single readings can be large; an effect the other way counts as inactive or inconclusive. Potency means the concentration at half of the fitted maximal effect.
SMILES,G9a block,VDR inhibitor,JMJD2A Tudor inh,BAZ2B block,PLK1 PBD inh,HP1b binding inh
OCCN(CC#CC(O)(c1ccccc1)c1ccccc1)CCO,32µM*,1%,-4%,u,-3%,21%
COC(=O)c1cn(C(=O)c2ccc(C)cc2)c2ccccc12,255%,-13%,u,89%,19µM*,78%
COCOc1ccc(-c2ncc(OCCN3CCCC3=O)nc2NC(=O)c2cc3ccccc3s2)cc1,x,x,x,x,-1%,x
O=C1NC(Cc2ccccc2)C(=O)N1Cc1ccccc1 (stereo not drawn),x,12%,-6%,x,-11%,13%[57 µM]
COc1cc(/C=C2/C(=N)N3N=C(C)SC3=NC2=O)ccc1OS(=O)(=O)c1ccc(C)cc1,18%,-10%,-8%,-2%,21µM*,11%
CCOc1ccc(-c2n[nH]c(C)c2-c2ccccc2OC)c(O)c1,-4%,-2%,-6%,-37%,7%,23%
Cc1c(Cl)cccc1NS(=O)(=O)c1ccc2c(c1)C1C=CCC1C(c1ccc(C(=O)O)cc1)N2 (stereo not drawn),2.8µM*,u,56µM*,45µM*,11µM*,50µM*
C=CCOc1ccc(-c2nc3c(c(=O)[nH]c(=O)n3CCCC)n2C)cc1OC,17%[59 µM],u,32µM*,-10%,21µM*,-29%
CCOc1ccc(NC(=S)NNC(=O)c2cc(Br)ccc2Cl)cc1,45µM*,-4%,-29%,-19%,-20%,-16%
Cc1nc(N[C@@H](Cc2c[nH]c3ccccc23)C(=O)O)c2oc3ccccc3c2n1,5.6µM*,-12%,-23%,56µM*,-15%,27%
CCNc1nc(NCC)n2c(SCC(=O)Nc3ccccc3F)nnc2n1,-13%[0.501 µM],-7%,-11%,8%,12µM*,-14%
Fc1ccc(Nc2c3c(nc4nncn24)CCC3)cc1,u,-5%,-10%,0%,x,26%
C[C@H]1CN([C@@H](C)CO)C(=O)c2cc(NS(=O)(=O)c3ccc(Cl)cc3)ccc2O[C@@H]1CN(C)CC1CCCCC1,x,89µM*,u,x,-7%,5%
CC(C)N1CCc2c(sc(NC(=O)c3cc(-c4cccs4)nc4ccccc34)c2C(N)=O)C1,11µM*,5%,u,40µM*,1%,-6%
COc1ccc(N=C(N)SCc2ccccn2)cc1,16µM*,-11%,50µM*,u,-12%,u
CC[C@]1(O)C[C@@H]2CN(CCc3c([nH]c4ccccc34)[C@@](C(=O)OC)(c3cc4c(cc3OC)N(C)C3[C@]45CCN4CC=C[C@](CC)(C45)[C@@H](OC(C)=O)[C@]3(O)C(=O)OC)C2)C1 (stereo partly drawn),14µM*,16%,x,x,x,x
CC(C)CCOc1ccc(C(=O)NCC2OCCc3ccccc32)cc1 (stereo not drawn),10%[59 µM],8%,-2%,-1%,x,49%
O=C(N1CCCCC1)N1CCN(S(=O)(=O)c2ccc(Cl)cc2)CC1,x,-9%,-20%,5%,-29%,-1%
N#Cc1nc(Nc2ccc(F)cc2)nc(NC2CCCC2)n1,x,x,-21%,x,x,x
O=C(O)c1ccc(OCCn2ccnc2)cc1,u,-25%,u,79µM*,-5%,17%
COc1ccc(OC)c(NC(=O)CCN2CC(C)OC(C)C2)c1 (stereo not drawn),26%,-1%,-3%,7%,3%,28%
O=c1nc2n(c3sc4c(c13)CCCC4)C(CBr)CS2 (stereo not drawn),50µM*,u,-14%,-2%,-29%,23%
CC(=O)c1cccc(OCc2cc(C(=O)NCCC3=CCCCC3)no2)c1,33%,-9%,0%,-2%,-8%,39%
COc1cccc(-n2c(C)nc3c(cnn3-c3ccc(C)c(C)c3)c2=O)c1,2%[59 µM],-6%,-6%,x,x,27%
Cc1ccc(-c2c3c(nc4sc(C(N)=O)c(N)c24)CCCC3)o1,45µM*,3%,-18%[57.1 µM],u,u,13%
S=C(NNC(=S)Nc1ccc(Cl)cc1)NNc1ccccc1,x,x,x,x,7.5µM*,x
Cc1ccc(CNCc2ccc3c(c2)OCO3)cc1,13µM*,-16%,1.4µM*,u,-3%,u
O=C(NC(=S)Nc1ccc(Cl)c(C(=O)O)c1)c1ccco1,u,-13%,-2%,-15%,-29%,5%
